PubChem BioAssay (EPA / NIEHS)
Records with an inconclusive call do not appear. Activity calls are given as the source filed them. Rule for the calls, unless noted: active = hit-call score of the fitted dose curve at least 0.9, where 1 is the maximum; inactive = score below 0.9.

Columns and labels:
[1] = CCTE_Shafer_MEA_dev_spike_duration_mean: CCTE's Neural Network Formation Assay for Mean Spike Duration, Shafer Lab (AID 2284051);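 note: mean network spike duration pooled as area under curve over DIV 5 to 12 recordings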
Procedure, shortened: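 Spontaneous activity was recorded on days 5, 7, 9 and 12 from rat cortical cultures grown on microelectrode arrays and dosed continuously from day 0, with media and compound renewed after the DIV 5 and 9 recordings. Network-spike duration was collapsed by area under the curve.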

[2] = CCTE_Shafer_MEA_dev_network_spike_duration_std: CCTE's Neural Network Formation Assay for Standard Deviation of Network Spike Duration, Shafer Lab (AID 2284052);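 note: hits are decreases in network spike duration SD versus DMSO vehicle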
Procedure, shortened: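 Network spike duration variability was collapsed across recordings on days 5, 7, 9 and 12 by trapezoidal area-under-curve and fitted downward against DMSO. Cultures were rat cortical neurons on PEI-coated MEA plates, dosed continuously from plating, refed with compound DIV 5/9.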

[3] = CCTE_Shafer_MEA_dev_per_network_spike_spike_number_mean: CCTE's Neural Network Formation Assay for Mean Number of Spikes in a Network Spike, Shafer Lab (AID 2284053)
Procedure, shortened: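 Mean spike count within each network spike, taken in a 0.05 s window at its peak, was recorded on days 5, 7, 9 and 12 and integrated as trapezoidal area under the curve. Rat cortical cultures on MEA plates received continuous compound from day 0, refreshed at medium changes on DIV 5 and 9.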

[4] = CCTE_Shafer_MEA_dev_per_network_spike_spike_percent: CCTE's Neural Network Formation Assay for Percent of Spikes in a Network Spike, Shafer Lab (AID 2284054)
Procedure, shortened: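 Developing networks of rat cortical neurons are dosed at day 0 and recorded extracellularly four times up to day 12. The endpoint is the area under the curve of percent spikes in network spikes, fitted in the negative direction relative to DMSO.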

[5] = CCTE_Shafer_MEA_dev_LDH: CCTE's Lactate Dehydrogenase Assay for Cytotoxicity in the Neural Network Formation Assay, Shafer Lab (AID 2284068; active = hit-call score of the fitted dose curve at least 0.9, where 1 is the maximum;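 note: exposure for twelve days from plating with re-dosing on DIV 5 and 9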)
Procedure, shortened: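 Primary rat cortical neurons were cultured on PEI-coated MEA plates and exposed from plating through day 12, with compound renewed at medium changes on DIV 5 and 9. LDH activity was read spectrophotometrically; loss of signal versus DMSO indicates reduced viability.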

[6] = CCTE_Shafer_MEA_dev_AB: CCTE's Alamar Blue Assay for Cytotoxicity in the Neural Network Formation Assay, Shafer Lab (AID 2284083; active = hit-call score of the fitted dose curve at least 0.9, where 1 is the maximum;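 note: resazurin reduction fluorescence as viability of cultured neurons; twelve days of exposure from plating with re-dosing on DIV 5 and 9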)
Procedure, shortened: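 Resazurin fluorescence, relative to DMSO, gauges viability after twelve days of exposure that began at plating of rat cortical neurons (1.5 x 10^5 cells/well, 48-well MEA); treatment renewed with full medium exchange on DIV 5 and 9.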

[7] = CCTE_Shafer_MEA_acute_LDH: CCTE's Lactate Dehydrogenase Assay for Cytotoxicity in the Neural Acute Assay, Shafer Lab (AID 2284086; active = hit-call score of the fitted dose curve at least 0.9, where 1 is the maximum;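 note: active means LDH release rises above DMSO vehicle level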)
Procedure, shortened: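 Cytotoxicity readout: spectrophotometric LDH activity in supernatant of rat primary cortical neurons, post-plating day 13 or 15, sampled after 40 min compound exposure; signal gain relative to DMSO baseline.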

[8] = CCTE_Shafer_MEA_dev_mutual_information_norm: CCTE's Neural Network Formation Assay for Mutual Information Normalization, Shafer Lab (AID 2284091)
Procedure, shortened: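 Exposure of primary rat cortical neurons began at plating and ran to DIV 12, with full media and treatment renewal after DIV 5 and 9 recordings. Mutual information AUC (DIV 5–12) was analysed for loss versus DMSO.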

[9] = CCTE_Shafer_MEA_dev_correlation_coefficient_mean: CCTE's Neural Network Formation Assay for Mean Correlation Coefficient, Shafer Lab (AID 2284093)
Procedure, shortened: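 Primary rat cortical neurons on PEI-coated 48-well MEA plates (16 electrodes/well) were exposed from plating day 0 through DIV12, with compound renewed at DIV5 and 9. Pairwise spike correlations were averaged per well; trapezoidal AUC across DIV5, 7, 9, 12.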

[10] = CCTE_Mundy_HCI_Cortical_Synap_Neur_Matur_NeuriteSpotCountPerNeuriteLength: CCTE's Synaptogenesis and Neurite Maturation Assay in rat cortical cells for Neurite Spot Count per Neurite Length, Mundy Lab (AID 2284210)
Procedure, shortened: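 Neurite-associated synapse density (synaptophysin puncta per unit neurite length) is measured by fluorescence high-content imaging in rat cortical cultures treated from DIV 7 and fixed at DIV 12, with DMSO as negative control.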

[11] = CCTE_Mundy_HCI_Cortical_NOG_NeuriteCount: CCTE's Neurite Outgrowth Assay in rat cortical cells for Neurite Count, Mundy Lab (AID 2284212);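 note: cells fixed about two days after chemical exposure began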
Procedure, shortened: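 Rat cortical primary cells; compound added 2 h post-plating, 1/10 dilution of working solution. Anti-betaIII-tubulin/AF488 ICC; ArrayScan neurite count vs DMSO.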

[12] = CCTE_Mundy_HCI_Cortical_NOG_NeuriteLength: CCTE's Neurite Outgrowth Assay in rat cortical cells for Neurite Length, Mundy Lab (AID 2284213)
Procedure, shortened: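 First, rat primary cortical cells were plated and, 2 h later, given test chemical as a 1/10 dilution. Finally, βIII-tubulin immunostaining enabled automated imaging of neurite length.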

[13] = CCTE_Mundy_HCI_Cortical_Synap_Neur_Matur_NeuriteSpotCountPerNeuron: CCTE's Synaptogenesis and Neurite Maturation Assay in rat cortical cells for Neurite Spot Count per Neuron Count, Mundy Lab (AID 2284215)
Procedure, shortened: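 Rat primary cortical cultures given AraC at DIV 5, dosed from DIV 7 to DIV 12 with media change. Fixed, stained for MAP2, synaptophysin and Hoechst; neurite-associated synaptophysin puncta per neuron quantified by high-content imaging versus DMSO.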

[14] = CCTE_Mundy_HCI_Cortical_Synap_Neur_Matur_SynapseCount: CCTE's Synaptogenesis and Neurite Maturation Assay in rat cortical cells for Synapse Count, Mundy Lab (AID 2284218)
Procedure, shortened: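 Endpoint: synapses/neuron by HCI (synaptophysin puncta on MAP2-labelled neurites, Hoechst nuclei). Rat primary cortical cells, AraC DIV 5, dosed DIV 7, fixed DIV 12; DMSO negative control.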

[15] = CCTE_Mundy_HCI_Cortical_Synap_Neur_Matur_NeuriteCount: CCTE's Synaptogenesis and Neurite Maturation Assay in rat cortical cells for Neurite Count, Mundy Lab (AID 2284222);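 note: exposure from day 7 to day 12 in vitro with readout at day 12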
Procedure, shortened: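 Rat cortical neurons, 96-well; AraC DIV 5; chemical + media change DIV 7; end DIV 12. Fix PFA/Hoechst, anti-MAP2 + anti-synaptophysin IF. HCI neurite count vs DMSO baseline.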

[16] = CCTE_Mundy_HCI_Cortical_Synap_Neur_Matur_CellBodySpotCount: CCTE's Synaptogenesis and Neurite Maturation Assay in rat cortical cells for Cell Body Spot Count, Mundy Lab (AID 2284223)
Procedure, shortened: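 Primary rat cortical cultures, AraC added at DIV 5; dosed DIV 7 through DIV 12 […]. Fixed, stained for MAP2 and synaptophysin with Hoechst; cell body-associated synaptophysin puncta per neuron counted by high-content imaging, loss vs DMSO.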

[17] = CCTE_Mundy_HCI_hNP1_Casp3_7: CCTE's Caspase-Glo 3/7 Assay in human neuroprogenitor cells for Apoptosis, Mundy Lab (AID 2284240)
Procedure, shortened: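 Neuroepithelial-lineage stem cells from WA09 embryonic cells were treated with chemicals after 40–44 h of culture. Twenty-four hours later, caspase-3/7 activation was detected luminescently after a 30 min room-temperature reagent step, with DMSO as baseline.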

[18] = CCTE_Mundy_HCI_hNP1_CellTiter: CCTE's Cell Titer-Glo 2 Assay in human neuroprogenitor cells for Viability, Mundy Lab (AID 2284241; active = hit-call score of the fitted dose curve at least 0.9, where 1 is the maximum)
Procedure, shortened: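 Measures ATP content in human neural progenitors derived from WA09 embryonic cells. Read-out at 26.5 hours after dosing, with DMSO serving as the negative control and baseline.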

[19] = CCTE_Mundy_HCI_Cortical_Synap_Neur_Matur_NeuronCount: CCTE's Synaptogenesis and Neurite Maturation Assay in rat cortical cells for Neuron Count, Mundy Lab (AID 2284242; active = hit-call score of the fitted dose curve at least 0.9, where 1 is the maximum)
Procedure, shortened: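 Measured at DIV 12: fluorescently labelled neurons (Hoechst nuclei, MAP2) in rat primary cortical cultures, counted by high-content imaging. AraC suppressed glia from DIV 5; DMSO served as negative control.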

[20] = CCTE_Mundy_HCI_iCellGluta_NOG_NeuronCount: CCTE's Neurite Outgrowth Assay in iCellGluta cells for Neuron Count, Mundy Lab (AID 2284340; active = hit-call score of the fitted dose curve at least 0.9, where 1 is the maximum;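 note: cells fixed about 48 h after compound addition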)
Procedure, shortened: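 Neuron count read by automated high-content imaging of Hoechst 33342 and betaIII-tubulin/Alexa Fluor-488 labelling in human iPSC glutamatergic neurons. Activity fitted relative to DMSO.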

[21] = CCTE_Mundy_HCI_iCellGluta_NOG_NeuriteCount: CCTE's Neurite Outgrowth Assay in iCellGluta cells for Neurite Count, Mundy Lab (AID 2284342; active = hit-call score of the fitted dose curve at least 0.9, where 1 is the maximum;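 note: chemical exposure about 48 hours starting 2 hours after plating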)

Measured: outcome

C#CCN(C)[C@H](C)Cc1ccccc1
inactive: [1] | [2] | [3] | [4] | [5] | [6] | [7] | [8] | [9] | [10] | [11] | [12] | [13] | [14] | [15] | [16] | [17] | [18] | [19] | [20] | [21]
